This passage reports Potency and viability results from PubChem BioAssay (NCATS).

Records with an inconclusive call do not appear. A number with no mark means an inactive call. Calls of active or inactive are those of the source. Calls follow the shape of the dose curve; as a rule, active = well fitted curve in the direction sought with a large enough effect; inconclusive = small, poorly fitted or top-dose-only effect, or another doubt; inactive = no such curve, though single readings can be large; an effect the other way counts as inactive or inconclusive.

A short description of experiment [1]: Quantitative High-Throughput drug screen in 47 multiple myeloma cell lines against the NCATS MIPE library collection: KMS20_JCRB cell viability assay (AID 1918973). Also: nearly all actives have a fitted effect of over 45% in size. Also: potency is read from the fitted curve at half-maximal effect. In short, it runs like this: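 CellTiter-Glo luminescence (ATP) after 48 h compound exposure, 37C/5% CO2; 500 cells/well; MIPE 4.0 approved/investigational drugs pinned in; DMSO = 100%, media only = 0% viability.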

Experiment [2] can be described thus: Quantitative High-Throughput drug screen in 47 multiple myeloma cell lines against the NCATS MIPE library collection: KMS26_JCRB cell viability assay (AID 1918975). Also: nearly all actives have a fitted effect of over 45% in size. Also: potency is read from the fitted curve at half-maximal effect. An outline of the steps: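 Myeloma cell lines, 500 cells per well, exposed to MIPE 4.0 library compounds for 48 h at 37C, 5% CO2. Viability from ATP by CellTiter-Glo luminescence; normalised to DMSO (100%) and media-only (0%) wells.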

A short description of experiment [3]: Quantitative High-Throughput drug screen in 47 multiple myeloma cell lines against the NCATS MIPE library collection: MOLP8_DSMZ cell viability assay (AID 1918977). Also: nearly all actives have a fitted effect of over 45% in size. In short, it runs like this:
(§1)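 500 cells/well; MIPE 4.0 drugs pin-transferred; 48 h, 37C, 5% CO2. CellTiter-Glo, 5 min RT, luminescence. Controls: DMSO 100%, media 0%.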

Experiment [4] can be described thus: Quantitative High-Throughput drug screen in 47 multiple myeloma cell lines against the NCATS MIPE library collection: NCIH929_DSMZ cell viability assay (AID 1918978). Also: nearly all actives have a fitted effect of over 35% in size. Also: potency is read from the fitted curve at half-maximal effect. An outline of the steps: as §1
Experiment [5] can be described thus: Quantitative High-Throughput drug screen in 47 multiple myeloma cell lines against the NCATS MIPE library collection: MM1S_ATCC cell viability assay (AID 1918980). Also: nearly all actives have a fitted effect of over 45% in size. Also: potency is read from the fitted curve at half-maximal effect. In short, it runs like this:
as §1

Experiment [6] in a line: Quantitative High-Throughput drug screen in 47 multiple myeloma cell lines against the NCATS MIPE library collection: MM1R_ATCC cell viability assay (AID 1918981). Also: nearly all actives have a fitted effect of over 35% in size. Also: potency is read from the fitted curve at half-maximal effect. In short, it runs like this:
as §1

Experiment [7] in a line: Quantitative High-Throughput drug screen in 47 multiple myeloma cell lines against the NCATS MIPE library collection: KMS28PE_JCRB cell viability assay (AID 1918983). Also: nearly all actives have a fitted effect of over 35% in size. Also: potency is read from the fitted curve at half-maximal effect. In short, it runs like this:
as §1

Experiment [8] can be described thus: Quantitative High-Throughput drug screen in 47 multiple myeloma cell lines against the NCATS MIPE library collection: KMS34_JCRB cell viability assay (AID 1918985). Also: nearly all actives have a fitted effect of over 40% in size. Also: potency is read from the fitted curve at half-maximal effect. An outline of the steps:
as §1

Experiment [9] in a line: Quantitative High-Throughput drug screen in 47 multiple myeloma cell lines against the NCATS MIPE library collection: OCIMY7_PLB cell viability assay (AID 1918987). Also: potency is read from the fitted curve at half-maximal effect; nearly all actives have a fitted effect of over 65% in size. As to conditions: OCI-MY7 myeloma viability, CellTiter-Glo ATP, 48 h; viability (% of DMSO): at 45.8 µM (top of the series). An outline of the steps:
as §1
On the technique in general: In ATP-based viability assays light output follows the ATP content of the culture.

The nature of experiment [10]: Quantitative High-Throughput drug screen in 47 multiple myeloma cell lines against the NCATS MIPE library collection: OCIMY5_PLB cell viability assay (AID 1918988). Also: potency is read from the fitted curve at half-maximal effect; nearly all actives have a fitted effect of over 65% in size. An outline of the steps:
as §1

Experiment [11] can be described thus: Quantitative High-Throughput drug screen in 47 multiple myeloma cell lines against the NCATS MIPE library collection: OPM1_PLB cell viability assay (AID 1918989). Also: nearly all actives have a fitted effect of over 40% in size. Also: potency is read from the fitted curve at half-maximal effect. An outline of the steps: as §1
Experiment [12] in a line: Quantitative High-Throughput drug screen in 47 multiple myeloma cell lines against the NCATS MIPE library collection: SKMM1_PLB cell viability assay (AID 1919863). Also: nearly all actives have a fitted effect of over 35% in size. Also: potency is read from the fitted curve at half-maximal effect. As to conditions: SKMM1 myeloma viability, CellTiter-Glo ATP, 48 h; viability: stronger effect = lower value. An outline of the steps:
as §1

Experiment [13] is described as follows: Quantitative High-Throughput drug screen in 47 multiple myeloma cell lines against the NCATS MIPE library collection: XG6_PLB cell viability assay (AID 1919865). Also: nearly all actives have a fitted effect of over 40% in size. Also: potency is read from the fitted curve at half-maximal effect. An outline of the steps: as §1
A short description of experiment [14]: Quantitative High-Throughput drug screen in 47 multiple myeloma cell lines against the NCATS MIPE library collection: XG1_PLB cell viability assay (AID 1919866). Also: nearly all actives have a fitted effect of over 35% in size. Also: potency is read from the fitted curve at half-maximal effect. In short, it runs like this: as §1
Experiment [15] is described as follows: Quantitative High-Throughput drug screen in 47 multiple myeloma cell lines against the NCATS MIPE library collection: MMM1_PLB cell viability assay (AID 1918976). In short, it runs like this: as §1
Experiment [16] is described as follows: Quantitative High-Throughput drug screen in 47 multiple myeloma cell lines against the NCATS MIPE library collection: LP1_DSMZ cell viability assay (AID 1918982). Also: nearly all actives have a fitted effect of over 35% in size. Also: potency is read from the fitted curve at half-maximal effect. In short, it runs like this: as §1
Experiment [17] is described as follows: Quantitative High-Throughput drug screen in 47 multiple myeloma cell lines against the NCATS MIPE library collection: OCIMY1_PLB cell viability assay (AID 1918979). Also: nearly all actives have a fitted effect of over 35% in size. Also: potency is read from the fitted curve at half-maximal effect. An outline of the steps: as §1
The nature of experiment [18]: Quantitative High-Throughput drug screen in 47 multiple myeloma cell lines against the NCATS MIPE library collection: L363_DSMZ cell viability assay (AID 1918984). Also: nearly all actives have a fitted effect of over 40% in size. Also: potency is read from the fitted curve at half-maximal effect. As to conditions: L363 myeloma viability, CellTiter-Glo ATP luminescence, 48 h; viability (% of control): at 45.8 µM (top of the series). An outline of the steps: as §1
Experiment [19] in a line: Quantitative High-Throughput drug screen in 47 multiple myeloma cell lines against the NCATS MIPE library collection: U266_ATCC cell viability assay (AID 1919864). Also: nearly all actives have a fitted effect of over 35% in size. Also: potency is read from the fitted curve at half-maximal effect. An outline of the steps: as §1

As usually defined, the viability is a per cent measure of how many cells are alive, often set against a control.

In the case of `COc1cc2ncnc(Nc3cc(Br)c(O)c(Br)c3)c2cc1OC`, the Potency in [1] was 0.0023 µM (active); in experiment [5], 0.0026 µM (active); in [6], 0.0418 µM (active); in [7], 1.48 µM (active); in experiment [8], 6.62 µM (active); in experiment [9], 0.0042 µM (active). For the same molecule, the Potency in experiment [10] was 0.0023 µM (active); in [11] it was 2.35 µM (active); in experiment [12], 0.0469 µM (active); in experiment [13] it was 0.0047 µM (active); in [14], 0.0074 µM (active). The Potency result in experiment [2], in experiment [3] and in [4] was “inactive” throughout.

Regarding `Cc1[nH]c(C=C2C(=O)Nc3ccc(S(=O)(=O)N(C)c4cccc(Cl)c4)cc32)c(C)c1C(=O)N1CCN(C)CC1`, the Potency was 5.26 µM (active) in experiment [1]; 23.5 µM (active) in [2]; 18.7 µM (active) in experiment [15]; 11.8 µM (active) in [4]; 26.4 µM (active) in [5]; 23.5 µM (active) in experiment [6]. The Potency is 18.7 µM (active) in [16]; 23.5 µM (active) in experiment [7]; 20.9 µM (active) in experiment [8]; 18.7 µM (active) in [9]; 9.35 µM (active) in experiment [11]; 20.9 µM (active) in experiment [12]. The Potency was 9.35 µM (active) in experiment [13] and 11.8 µM (active) in [14].

In the case of `O=c1[nH]nc(OCCCc2ccc(Cl)cc2)c(NCc2cccnc2)c1Br`, the Potency was 1.05 µM (active) in [1]; 14.8 µM (active) in [2]; 16.6 µM (active) in experiment [15]; 7.43 µM (active) in experiment [4]; 18.7 µM (active) in experiment [17]; 16.6 µM (active) in experiment [6]. The Potency was 3.72 µM (active) in [18]; 20.9 µM (active) in experiment [8]; 7.43 µM (active) in experiment [9]; 18.7 µM (active) in experiment [10]; 18.7 µM (active) in [12]; 7.43 µM (active) in [19]. For the same molecule, the values for the Potency in experiment [13] and in [14] were 2.96 µM (active) and 9.35 µM (active), respectively.

Consider `CC=C1C2C=C(C)CC1(N)c1ccc(=O)[nH]c1C2` (stereo not given), for which the Potency entry in experiment [1], in experiment [2], in experiment [3], in experiment [4], in experiment [17] and in experiment [5] was “inactive” in each case. Besides, the Potency result in experiment [6], in experiment [16], in experiment [7], in [18], in experiment [11] and in [19] was “inactive” in each case. Moreover, the Potency result in experiment [13] and in experiment [14] was “inactive” in each case.

As for `COc1ccc(-c2ccc3ncc4c(c3c2)n(-c2ccc(N3CCNCC3)c(C(F)(F)F)c2)c(=O)n4C)cn1`, the Potency in experiment [1] was 0.0066 µM (active); in experiment [2] it was 0.0083 µM (active); in experiment [15], 0.0074 µM (active); in experiment [7], 0.0066 µM (active); in [9] it was 0.0059 µM (active); in experiment [10], 0.0469 µM (active). Moreover, the Potency is 0.526 µM (active) in experiment [12] and 0.118 µM (active) in [19]. Further, the Potency entry in experiment [11] is “inactive”.

Regarding `COc1cc2ncn(-c3cc(OCc4ccccc4S(C)(=O)=O)c(C#N)s3)c2cc1OC`, the Potency entry in [1], in experiment [2], in [17], in experiment [6], in experiment [16] and in [8] was “inactive” each time. In addition, the Potency result in experiment [11] is “inactive”. Moreover, the Potency in experiment [15] was 5.9 µM (active); in experiment [4], 4.69 µM (active); in experiment [5], 20.9 µM (active).

Take `Nc1ncnc2c1c(-c1cccc(OCc3ccccc3)c1)cn2C1CC(CN2CCC2)C1` (stereo not given): the Potency is 3.72 µM (active) in experiment [1]; 4.69 µM (active) in experiment [2]; 2.96 µM (active) in [15]; 0.418 µM (active) in [4]; 2.96 µM (active) in experiment [5]; 4.69 µM (active) in experiment [6]. In addition, the Potency is 3.32 µM (active) in [7]; 1.87 µM (active) in [18]; 0.296 µM (active) in experiment [9]; 4.18 µM (active) in experiment [10]; 16.6 µM (active) in experiment [11]; 16.6 µM (active) in experiment [19]. Besides, the values for the Potency in experiment [13] and in [14] were 14.8 µM (active) and 23.5 µM (active), respectively.

Take `CC1=C(CC(=O)O)c2cc(F)ccc2C1=Cc1ccc(S(C)=O)cc1` (stereo not given): the Potency in experiment [1] was 9.35 µM (active); in [2], 2.09 µM (active); in experiment [4], 1.05 µM (active); in [5], 1.32 µM (active); in experiment [6], 3.32 µM (active); in experiment [7] it was 20.9 µM (active). The Potency in experiment [10] is 0.935 µM (active); in experiment [11] it was 26.4 µM (active); in experiment [19], 1.18 µM (active); in experiment [13], 1.05 µM (active); in experiment [14], 0.935 µM (active). Further, the Potency entry in experiment [17] and in experiment [16] was “inactive” throughout. Besides, the viability in [12] is 92.7%.

For the molecule `CCCCC(F)(F)[C@@]1(O)CC[C@H]2[C@H](CC(=O)[C@@H]2CCCCCCC(=O)O)O1`, the figures for the Potency in experiment [1] and in experiment [10] were 0.418 µM (active) and 0.235 µM (active), respectively. Moreover, the Potency entry in experiment [2], in [4], in experiment [17], in experiment [6], in [16] and in experiment [7] was “inactive” each time. Moreover, the Potency result in [11], in [19] and in [14] was “inactive” in each case. Besides, the viability in experiment [12] was 97.7%.

In the case of `C[C@H]1[C@H](O)O[C@@H]2O[C@@]3(C)CC[C@@H]4[C@H](C)CC[C@@H]1[C@@]24OO3`, the Potency is 14.8 µM (active) in experiment [1]; 10.5 µM (active) in experiment [2]; 11.8 µM (active) in experiment [5]; 2.35 µM (active) in [18]; 1.18 µM (active) in experiment [9]; 5.26 µM (active) in experiment [10]. For the same molecule, the Potency in experiment [11] was 11.8 µM (active); in [13] it was 3.72 µM (active).

With `O=C(CC12CC3CC(CC(C3)C1)C2)Nc1cccc2nc(NCCNCCO)ccc12`, the Potency was 6.62 µM (active) in experiment [1]; 18.7 µM (active) in experiment [2]; 2.35 µM (active) in experiment [4]; 8.33 µM (active) in experiment [5]; 20.9 µM (active) in experiment [6]; 16.6 µM (active) in experiment [7]. The Potency in experiment [8] is 26.4 µM (active); in experiment [9], 0.743 µM (active); in [10], 11.8 µM (active); in experiment [11] it was 7.43 µM (active); in experiment [12] it was 16.6 µM (active); in experiment [13], 1.18 µM (active).
